Experimental data: PubChem BioAssay (Tox21)
Records with an inconclusive call do not appear. Active and inactive are the calls of the source. Unless noted, the call rests on the fitted dose curve; in most records, active means well fitted curve in the direction sought with a large enough effect in the repeat runs; inconclusive means weak or mixed curves; inactive means no such curve, though single readings can be large; an effect the other way counts as inactive or inconclusive.

Assays:
[1] = qHTS assay to identify small molecule antagonists of the estrogen receptor alpha (ER-alpha) signaling pathway using the BG1 cell line in the presence of 0.1 nM 17-beta-estradiol - cell viability counter screen (AID 1259241); further: nearly all actives have a fitted effect of over 40% in size; further: potency means the concentration at half of the fitted maximal effect
How it was run: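 In this screen, hormone-deprived VM7Luc4E2 cells were seeded at 4,000 per well, dosed with compound and 0.1 nM estradiol final, and incubated 22 hr at 37C and 5% CO2; fluorogenic live-cell protease signal reported viability.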

[2] = qHTS assay to identify small molecule antagonists of the androgen receptor (AR) signaling pathway using the MDA cell line in the presence of 0.5 nM R1881 - cell viability counter screen (AID 1259242); further: nearly all actives have a fitted effect of over 45% in size
How it was run: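 R1881 at 0.5 nM final stimulated MDA-kb2 cells during 16 hr compound treatment at 37C. Cytotoxicity read: CellTiter-Fluor fluorescence after 30 min.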

[3] = qHTS assay to identify small molecule HDAC inhibitors (AID 1259364);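 further: wild-type HCT-116 cells with endogenous class I/II HDAC activity; top concentration of the series differs between compounds; nearly all actives have a fitted effect of over 45% in size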
How it was run: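 Relative class I and II HDAC activity is taken from the luminogenic signal in HCT-116 cells, with compound exposure 2 hr and reagent development 30 min at room temperature.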

[4] = qHTS assay to identify small molecule HDAC inhibitors - cell viability counter screen (AID 1259365); further: series mostly up to about 92 µM; nearly all actives have a fitted effect of over 50% in size
How it was run: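 Measured quantity is CellTiter-Glo luminescence from wild-type HCT-116 cells after compound incubation of 2hr at 37C, 5% CO2; reagent developed 30min at room temperature.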

[5] = qHTS assay to identify small molecule agonists of the sonic hedgehog signaling (Shh) pathway - cell viability counter screen (AID 1259366); further: nearly all actives have a fitted effect of over 50% in size
How it was run: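 In quantitative high-throughput format, 3T3 Gli1-Luc cells were exposed to compounds for 24hr and multiplexed for viability using CellTiter-Fluor, incubated 1hr at 37C before the fluorescence read.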

[6] = qHTS assay to identify small molecule agonists of the sonic hedgehog signaling (Shh) pathway (AID 1259368; calls by dose curve; further: nearly all actives have a fitted effect of over 15% in size; further: potency means the concentration at half of the fitted maximal effect)
How it was run: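 Mouse fibroblast (NIH/3T3) reporter cells with stably integrated Gli1-Luc were treated 24 hr with compound; firefly luciferase luminescence served as the read-out.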

[7] = qHTS assay to identify small molecule antagonists of the sonic hedgehog signaling (Shh) pathway (AID 1259369; calls by dose curve; further: nearly all actives have a fitted effect of over 45% in size; further: potency means the concentration at half of the fitted maximal effect)
How it was run: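 Conditioned medium drives Shh signalling in 3T3Gli1-Luc cells; compounds in DMSO co-applied, 24hr at 37 C, then luciferase luminescence.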

[8] = qHTS assay to identify small molecule agonists of the androgen receptor (AR) signaling pathway in the presence of an antagonist - cell viability counter screen (AID 1259379);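 further: MDA-kb2 human breast cancer cells carrying an MMTV luciferase reporter; series mostly up to about 92 µM; nearly all actives have a fitted effect of over 25% in size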
How it was run: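 A CellTiter-Fluor read-out measured viability of MDA-kb2 reporter cells (MMTV promoter with AR and GR response elements). Treatment: nilutamide 3.0uM final with compounds at 15 concentrations, 16 hr, 37C, 0% CO2.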

[9] = qHTS assay to identify small molecule agonists of the estrogen receptor beta (ER-beta) signaling pathway - cell viability counter screen (AID 1259380); further: nearly all actives have a fitted effect of over 30% in size; further: potency means the concentration at half of the fitted maximal effect
How it was run: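 Cells used were ER-beta-UAS-bla HEK293T in medium with 2% charcoal-stripped FBS. They were treated for 16 hr at 37C. Viability came from CellTiter-Glo luminescence.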

[10] = qHTS assay to identify small molecule antagonists of the estrogen receptor beta (ER-beta) signaling pathway - cell viability counter screen (AID 1259382); further: nearly all actives have a fitted effect of over 55% in size; further: potency means the concentration at half of the fitted maximal effect
How it was run: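 Agonist-stimulated (1nM E2) ER-beta-UAS-bla HEK293T cells are incubated with library compounds for 16 hr at 37C. Cell viability is then assessed in the reporter-assay wells by adding CellTiter-Glo and reading luminescence after 30 min.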

[11] = qHTS assay to identify small molecule agonists or antagonists of the thyroid stimulating hormone receptor (TSHR) signaling pathway - wild type cell line counter screen (AID 1259384; calls by dose curve)
How it was run: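 Counter screen in untransfected Hek293: compounds (15-point titration, triplicate) plus phosphodiesterase inhibitor Ro20-1724 added after 18 h plating; 30 min RT. Intracellular cAMP via competitive d2/cryptate immunoassay, 1 h incubation.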

[12] = molecular target: Thyrotropin receptor (Homo sapiens) (UniProt P16473); assay: qHTS assay to identify small molecule antagonists of the thyroid stimulating hormone receptor (TSHR) signaling pathway (AID 1259385; calls by dose curve; further: nearly all actives have a fitted effect of over 20% in size)
How it was run: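 Antagonist mode: compound-treated TSHR-expressing HEK293 cells were stimulated with 1.5 ng/mL TSH (final) in presence of Ro20-1724 for 30 min at RT. HTRF cAMP detection after 1 h; each compound tested at 15 concentrations, triplicate.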

[13] = qHTS assay to identify small molecule antagonists of the sonic hedgehog signaling (Shh) pathway - cell viability counter screen (AID 1259367); further: nearly all actives have a fitted effect of over 55% in size
How it was run: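 Using CellTiter-Fluor, viability of Gli1-Luc reporter 3T3 cells is read by fluorescence in the wells used for the Shh luciferase assay. Treatment lasts 23 hr with conditioned medium, then reagent 1 hr at 37C.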

[14] = molecular target: Estrogen receptor beta (Homo sapiens) (UniProt Q92731); assay: qHTS assay to identify small molecule agonists of the estrogen receptor beta (ER-beta) signaling pathway (AID 1259377; active means well fitted activation curve with a large enough effect in the signal ratio in the repeat runs, not every such curve was filed as active; the % refers to the signal ratio)
How it was run: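 Reporter cells (HEK293T, ER-beta-UAS-bla) receive compounds or DMSO after a 6 hr pre-incubation. They then incubate 16 hr at 37C/5% CO2, and fluorescence from LiveBLAzer B/G substrate is measured after 2 hours at room temperature.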

[15] = molecular target: Estrogen receptor beta (Homo sapiens) (UniProt Q92731); assay: qHTS assay to identify small molecule antagonists of the estrogen receptor beta (ER-beta) signaling pathway (AID 1259378; active means well fitted inhibition curve with a large enough effect in the signal ratio in the repeat runs, not every such curve was filed as active; the % refers to the signal ratio; further: potency means the concentration at half of the fitted maximal effect)
How it was run: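 Antagonist mode: compounds added to beta-lactamase reporter HEK293T ER-beta-UAS cells stimulated with E2 (1nM final), 16 hr at 37C. LiveBLAzer B/G FRET substrate, 2 hours room temperature, fluorescence read-out.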

[16] = molecular target: Estrogen receptor (Homo sapiens) (UniProt P03372); assay: qHTS assay to identify small molecule agonists of the estrogen receptor alpha (ER-alpha) signaling pathway in the presence of an antagonist (AID 1259383; calls by dose curve; further: top concentration of the series differs between compounds; nearly all actives have a fitted effect of over 15% in size)
How it was run: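 Using VM7Luc4E2 cells seeded 24hr before treatment, antagonist ICI-182,780 (10.0nM final) was added, followed by compounds at 15 concentrations. Plates incubated 22hr; ONE-Glo luminescence quantified reporter activity.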

Measured: Potency

Estrogen receptor (Homo sapiens), sequence (P03372 whole entry, looked up): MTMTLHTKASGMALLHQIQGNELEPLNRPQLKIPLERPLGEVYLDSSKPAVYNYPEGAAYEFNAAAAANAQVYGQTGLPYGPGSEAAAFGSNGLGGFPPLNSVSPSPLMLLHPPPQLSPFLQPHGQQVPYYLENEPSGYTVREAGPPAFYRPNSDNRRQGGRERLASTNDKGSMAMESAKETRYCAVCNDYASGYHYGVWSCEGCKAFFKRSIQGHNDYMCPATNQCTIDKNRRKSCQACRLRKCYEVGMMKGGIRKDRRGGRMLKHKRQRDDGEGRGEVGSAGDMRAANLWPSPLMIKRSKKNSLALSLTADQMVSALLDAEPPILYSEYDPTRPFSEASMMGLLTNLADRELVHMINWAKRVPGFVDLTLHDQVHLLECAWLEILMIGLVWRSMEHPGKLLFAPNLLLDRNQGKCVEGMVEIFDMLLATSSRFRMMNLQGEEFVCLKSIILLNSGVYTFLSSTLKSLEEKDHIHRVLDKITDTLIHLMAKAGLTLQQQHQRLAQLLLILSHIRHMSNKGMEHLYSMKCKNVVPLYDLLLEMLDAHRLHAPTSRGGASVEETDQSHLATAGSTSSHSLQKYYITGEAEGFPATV
Thyrotropin receptor (Homo sapiens), sequence (P16473 whole entry, looked up): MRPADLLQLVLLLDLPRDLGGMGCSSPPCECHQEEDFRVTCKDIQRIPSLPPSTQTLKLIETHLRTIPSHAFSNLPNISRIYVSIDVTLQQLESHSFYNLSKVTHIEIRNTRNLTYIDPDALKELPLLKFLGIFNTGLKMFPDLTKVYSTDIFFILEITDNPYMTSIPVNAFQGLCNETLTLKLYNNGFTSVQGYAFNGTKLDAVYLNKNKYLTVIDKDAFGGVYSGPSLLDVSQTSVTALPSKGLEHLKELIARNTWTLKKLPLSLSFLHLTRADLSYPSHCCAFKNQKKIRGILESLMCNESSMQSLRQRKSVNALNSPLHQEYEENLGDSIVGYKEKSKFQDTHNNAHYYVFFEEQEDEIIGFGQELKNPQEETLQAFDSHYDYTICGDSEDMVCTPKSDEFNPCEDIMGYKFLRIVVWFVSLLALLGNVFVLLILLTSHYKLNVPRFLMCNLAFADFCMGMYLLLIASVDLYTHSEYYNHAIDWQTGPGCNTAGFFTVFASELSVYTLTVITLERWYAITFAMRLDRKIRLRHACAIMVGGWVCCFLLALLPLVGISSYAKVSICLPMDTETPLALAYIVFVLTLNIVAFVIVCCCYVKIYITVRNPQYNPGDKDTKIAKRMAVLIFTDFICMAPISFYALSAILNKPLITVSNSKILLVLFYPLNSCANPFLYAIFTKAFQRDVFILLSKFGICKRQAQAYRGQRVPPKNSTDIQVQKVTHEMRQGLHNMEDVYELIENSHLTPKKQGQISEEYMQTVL
Estrogen receptor beta (Homo sapiens), sequence (Q92731 whole entry, looked up): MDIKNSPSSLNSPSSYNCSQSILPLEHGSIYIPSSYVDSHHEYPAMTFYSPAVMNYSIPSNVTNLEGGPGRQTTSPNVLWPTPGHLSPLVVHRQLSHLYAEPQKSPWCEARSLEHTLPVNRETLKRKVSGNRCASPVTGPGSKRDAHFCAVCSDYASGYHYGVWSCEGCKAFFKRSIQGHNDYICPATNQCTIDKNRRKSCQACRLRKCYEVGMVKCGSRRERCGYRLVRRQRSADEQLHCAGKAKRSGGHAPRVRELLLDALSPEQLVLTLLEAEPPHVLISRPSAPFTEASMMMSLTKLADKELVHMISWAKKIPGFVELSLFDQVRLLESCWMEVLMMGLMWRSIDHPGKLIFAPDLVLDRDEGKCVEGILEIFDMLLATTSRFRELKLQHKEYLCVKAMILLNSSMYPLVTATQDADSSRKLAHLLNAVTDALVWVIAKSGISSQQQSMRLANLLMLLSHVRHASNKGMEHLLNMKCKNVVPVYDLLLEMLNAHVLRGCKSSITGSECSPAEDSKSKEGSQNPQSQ

C[C@]12Cc3cn[nH]c3C[C@@H]1CC[C@@H]1[C@@H]2CC[C@@]2(C)[C@H]1CC[C@]2(C)O
active: [7] 13.3 µM | [9] 8.41 µM | [10] 6.68 µM
not listed: [13] | [14] | [15] | [16]
inactive: all other assays above

CCOP(=O)(OCC)Oc1cc(C)nc(C(C)C)n1
not listed: [5] | [16]
inactive: all other assays above

CC(C)Br
not listed: [3] | [9] | [15]
inactive: all other assays above

N#Cc1ccc(N(CC(N)=O)CC(F)(F)F)cc1C(F)(F)F
not listed: [3] | [5]
inactive: all other assays above

O.O.O.O.O.O.O.O=S(=O)([O-])[O-].[Co+2]
active: [6] 61.5 µM
inactive: [1] | [2] | [4] | [13] | [7] | [8] | [9] | [10]

CNC(=O)CSP(=O)(OC)OC
not listed: [4] | [16]
inactive: all other assays above

C#CCC1=C(C)C(OC(=O)C2C(C=C(C)C)C2(C)C)CC1=O (stereo unspecified)
active: [15] 60.7 µM
not listed: [9] | [13] | [16]
inactive: all other assays above

CCCCn1cc[n+](C)c1.[Cl][Fe-]([Cl])([Cl])[Cl]
inactive: [1] | [2] | [4] | [13] | [6] | [7] | [8] | [9] | [10]

CCCCCON=O
not listed: [5] | [7] | [16]
inactive: all other assays above

[Cl-].[Cl-].[Sn+2]
not listed: [5] | [11] | [12] | [14] | [15] | [16]
inactive: all other assays above

CNC(=O)O/N=C(\C)C(C)S(C)(=O)=O (stereo unspecified)
active: [7] 282 µM
not listed: [13] | [14] | [15] | [16]
inactive: all other assays above

CSSC
active: [7] 15.5 µM
not listed: [4] | [16]
inactive: all other assays above

[C-]1=CC=CC1.[Cl][Zr+2][Cl].c1cc[cH-]c1
inactive: [1] | [2] | [4] | [13] | [6] | [7] | [8] | [9] | [10]

CCCCC(CC)COC(=O)OOC(C)(C)C (stereo unspecified)
not listed: [3] | [11] | [12] | [14] | [15] | [16]
inactive: all other assays above

CNN
not listed: [4] | [11] | [12] | [14] | [15] | [16]
inactive: all other assays above

[Cl-].[Cl-].[Cl-].[Yb+3]
inactive: [1] | [2] | [3] | [4] | [6] | [7] | [8] | [10]

c1cc[n+]2c(c1)-c1cccc[n+]1CC2
active: [1] 26.6 µM
not listed: [4] | [5] | [7] | [14] | [15]
inactive: all other assays above

CCCCN(CCCC)C(=S)S
not listed: [11] | [12] | [13] | [14] | [15]
inactive: all other assays above

CCCC[N+]1(C)CCCC1 (tested in a mixture with another compound)
inactive: [1] | [2] | [3] | [5] | [13] | [6] | [8] | [9] | [10]

Cc1c([N+](=O)[O-])c(C)c([N+](=O)[O-])c(C(C)(C)C)c1[N+](=O)[O-]
active: [9] 27.3 µM
not listed: [4] | [10] | [14] | [15] | [16]
inactive: all other assays above

CC1(C)C(C=C(Cl)Cl)C1C(=O)OC(C#N)c1ccc(F)c(Oc2ccccc2)c1 (stereo unspecified)
not listed: [5]
inactive: all other assays above
